{
  "source": "the supplement of paper PMC11732987",
  "about": "“Enantioselective OTUD7B fragment discovery through chemoproteomics screening and high-throughput optimisation” (Communications Chemistry, 2025)",
  "assay_in_all_cases": "log2 ratio of Biotin-Ahx-Ub-VS probe labelling (fragment/DMSO); higher = less target engagement (more negative = stronger competition), active = hit call of the paper (q ≤ 0.05, log2 ratio ≤ -1)",
  "conditions_in_all_cases": "compound concentration: 200 uM; treatment time: 3 h",
  "key": {"[1]": {"molecular_target": "T1, OTUD6B (UniProt Q8N6M0)", "T1 sequence (whole entry)": "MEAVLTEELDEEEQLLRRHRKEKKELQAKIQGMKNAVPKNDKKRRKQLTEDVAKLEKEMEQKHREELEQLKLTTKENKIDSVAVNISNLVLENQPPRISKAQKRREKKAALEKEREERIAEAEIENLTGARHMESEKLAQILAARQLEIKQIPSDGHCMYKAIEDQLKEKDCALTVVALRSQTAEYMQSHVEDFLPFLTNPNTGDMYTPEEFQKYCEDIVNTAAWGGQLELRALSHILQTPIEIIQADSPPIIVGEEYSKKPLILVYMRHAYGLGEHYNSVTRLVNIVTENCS", "summary_of_the_method": "(§1)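 Triplicate samples of HEK293T lysate, 495 µg each, received fragment at 200 µM or vehicle for 3 h, followed by Biotin-Ahx-Ub-VS (0.5 µM final) for 1 h. After NeutrAvidin enrichment of labelled DUBs and LysC/trypsin digestion, peptides were run by diaPASEF LC-MS/MS. The values are average log2 fragment/vehicle ratios from global-median-normalised Spectronaut label-free quantities, tested by unpaired t-test on proteins having ≥2 unique peptides.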"}, "[2]": {"molecular_target": "T2, OTUD7B (UniProt Q6GQQ9)", "T2 sequence (whole entry)": "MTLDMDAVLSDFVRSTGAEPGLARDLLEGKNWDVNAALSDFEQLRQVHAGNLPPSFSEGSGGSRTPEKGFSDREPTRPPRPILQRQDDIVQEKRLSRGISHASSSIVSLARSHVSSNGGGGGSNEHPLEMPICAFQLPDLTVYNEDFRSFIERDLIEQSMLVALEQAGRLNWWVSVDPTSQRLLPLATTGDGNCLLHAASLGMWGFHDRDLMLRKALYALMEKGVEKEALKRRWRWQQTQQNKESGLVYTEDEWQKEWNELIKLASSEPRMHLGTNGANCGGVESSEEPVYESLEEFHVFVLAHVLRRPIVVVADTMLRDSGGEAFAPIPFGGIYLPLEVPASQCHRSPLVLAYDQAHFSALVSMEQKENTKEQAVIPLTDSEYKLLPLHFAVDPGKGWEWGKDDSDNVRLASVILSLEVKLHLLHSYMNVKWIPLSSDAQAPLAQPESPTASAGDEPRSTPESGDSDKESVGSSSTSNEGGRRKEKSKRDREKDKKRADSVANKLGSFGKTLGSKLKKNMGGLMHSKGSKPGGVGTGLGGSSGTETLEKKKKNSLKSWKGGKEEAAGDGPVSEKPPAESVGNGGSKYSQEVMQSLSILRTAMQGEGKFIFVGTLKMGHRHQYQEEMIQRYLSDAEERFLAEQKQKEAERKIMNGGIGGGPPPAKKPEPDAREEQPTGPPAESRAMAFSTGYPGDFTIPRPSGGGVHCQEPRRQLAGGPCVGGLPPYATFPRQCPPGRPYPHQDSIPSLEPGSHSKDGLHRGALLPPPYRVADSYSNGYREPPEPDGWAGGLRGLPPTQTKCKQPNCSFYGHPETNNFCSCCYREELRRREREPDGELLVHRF", "summary_of_the_method": "as §1"}, "[3]": {"molecular_target": "PRPF8 (UniProt Q6P2Q9)", "summary_of_the_method": "as §1"}, "[4]": {"molecular_target": "T3, PSMD7 (UniProt P51665)", "T3 sequence (whole entry)": "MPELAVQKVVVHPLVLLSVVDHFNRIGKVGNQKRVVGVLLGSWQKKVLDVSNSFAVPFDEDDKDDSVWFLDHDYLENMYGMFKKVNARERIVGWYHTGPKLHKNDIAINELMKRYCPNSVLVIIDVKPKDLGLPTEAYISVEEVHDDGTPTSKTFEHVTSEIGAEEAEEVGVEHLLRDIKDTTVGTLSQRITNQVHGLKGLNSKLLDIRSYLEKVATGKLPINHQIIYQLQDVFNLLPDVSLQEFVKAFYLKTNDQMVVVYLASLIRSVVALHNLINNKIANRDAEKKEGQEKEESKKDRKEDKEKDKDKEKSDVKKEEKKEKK", "summary_of_the_method": "as §1"}, "[5]": {"molecular_target": "UCHL1 (UniProt P09936)", "sequence (P09936 whole entry, looked up)": "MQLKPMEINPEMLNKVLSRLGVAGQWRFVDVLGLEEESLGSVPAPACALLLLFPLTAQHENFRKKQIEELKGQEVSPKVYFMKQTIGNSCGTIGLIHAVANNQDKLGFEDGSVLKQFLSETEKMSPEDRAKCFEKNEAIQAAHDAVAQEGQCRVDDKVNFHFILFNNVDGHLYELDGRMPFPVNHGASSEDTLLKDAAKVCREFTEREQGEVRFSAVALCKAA", "summary_of_the_method": "as §1"}, "[6]": {"molecular_target": "T4, UCHL3 (UniProt P15374)", "T4 sequence (whole entry)": "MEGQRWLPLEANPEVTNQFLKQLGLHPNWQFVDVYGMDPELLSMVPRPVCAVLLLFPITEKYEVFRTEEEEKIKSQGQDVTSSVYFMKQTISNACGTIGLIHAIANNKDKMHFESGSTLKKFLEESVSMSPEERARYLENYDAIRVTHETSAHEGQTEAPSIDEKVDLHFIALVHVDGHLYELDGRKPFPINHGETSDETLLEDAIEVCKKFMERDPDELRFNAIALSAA", "summary_of_the_method": "as §1"}, "[7]": {"molecular_target": "T5, UCHL5 (UniProt Q9Y5K5)", "T5 sequence (whole entry)": "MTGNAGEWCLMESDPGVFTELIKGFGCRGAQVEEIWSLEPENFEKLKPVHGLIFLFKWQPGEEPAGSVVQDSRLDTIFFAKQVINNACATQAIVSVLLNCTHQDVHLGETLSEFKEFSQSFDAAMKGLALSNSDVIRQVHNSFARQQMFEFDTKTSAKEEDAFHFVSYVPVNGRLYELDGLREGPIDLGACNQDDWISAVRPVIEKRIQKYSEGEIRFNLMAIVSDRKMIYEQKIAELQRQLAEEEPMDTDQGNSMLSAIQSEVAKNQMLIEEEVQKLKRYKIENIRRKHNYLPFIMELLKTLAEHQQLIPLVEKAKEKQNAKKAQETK", "summary_of_the_method": "as §1"}, "[8]": {"molecular_target": "USP10 (UniProt Q14694)", "sequence (Q14694 whole entry)": "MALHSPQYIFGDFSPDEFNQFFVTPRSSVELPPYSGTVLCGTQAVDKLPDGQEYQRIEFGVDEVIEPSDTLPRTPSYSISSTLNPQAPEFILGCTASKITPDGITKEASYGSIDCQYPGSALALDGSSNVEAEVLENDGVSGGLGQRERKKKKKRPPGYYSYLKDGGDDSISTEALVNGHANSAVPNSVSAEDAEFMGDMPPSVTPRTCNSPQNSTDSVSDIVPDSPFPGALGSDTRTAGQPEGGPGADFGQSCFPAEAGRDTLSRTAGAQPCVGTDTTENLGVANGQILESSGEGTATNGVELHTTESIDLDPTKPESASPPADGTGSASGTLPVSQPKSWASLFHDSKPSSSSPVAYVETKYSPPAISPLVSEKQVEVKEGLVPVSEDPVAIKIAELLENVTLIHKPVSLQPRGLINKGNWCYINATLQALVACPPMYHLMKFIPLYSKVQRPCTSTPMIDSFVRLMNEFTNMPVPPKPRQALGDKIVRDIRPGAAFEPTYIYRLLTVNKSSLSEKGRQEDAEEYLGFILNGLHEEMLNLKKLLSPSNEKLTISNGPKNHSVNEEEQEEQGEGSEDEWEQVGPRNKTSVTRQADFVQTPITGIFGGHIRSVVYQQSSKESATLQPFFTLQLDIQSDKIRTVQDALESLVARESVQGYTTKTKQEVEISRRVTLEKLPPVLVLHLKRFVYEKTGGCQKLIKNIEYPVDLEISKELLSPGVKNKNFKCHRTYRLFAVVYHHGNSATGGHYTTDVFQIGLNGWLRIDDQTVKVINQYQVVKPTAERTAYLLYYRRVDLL", "summary_of_the_method": "as §1"}, "[9]": {"molecular_target": "T6, USP15 (UniProt Q9Y4E8)", "T6 sequence (whole entry)": "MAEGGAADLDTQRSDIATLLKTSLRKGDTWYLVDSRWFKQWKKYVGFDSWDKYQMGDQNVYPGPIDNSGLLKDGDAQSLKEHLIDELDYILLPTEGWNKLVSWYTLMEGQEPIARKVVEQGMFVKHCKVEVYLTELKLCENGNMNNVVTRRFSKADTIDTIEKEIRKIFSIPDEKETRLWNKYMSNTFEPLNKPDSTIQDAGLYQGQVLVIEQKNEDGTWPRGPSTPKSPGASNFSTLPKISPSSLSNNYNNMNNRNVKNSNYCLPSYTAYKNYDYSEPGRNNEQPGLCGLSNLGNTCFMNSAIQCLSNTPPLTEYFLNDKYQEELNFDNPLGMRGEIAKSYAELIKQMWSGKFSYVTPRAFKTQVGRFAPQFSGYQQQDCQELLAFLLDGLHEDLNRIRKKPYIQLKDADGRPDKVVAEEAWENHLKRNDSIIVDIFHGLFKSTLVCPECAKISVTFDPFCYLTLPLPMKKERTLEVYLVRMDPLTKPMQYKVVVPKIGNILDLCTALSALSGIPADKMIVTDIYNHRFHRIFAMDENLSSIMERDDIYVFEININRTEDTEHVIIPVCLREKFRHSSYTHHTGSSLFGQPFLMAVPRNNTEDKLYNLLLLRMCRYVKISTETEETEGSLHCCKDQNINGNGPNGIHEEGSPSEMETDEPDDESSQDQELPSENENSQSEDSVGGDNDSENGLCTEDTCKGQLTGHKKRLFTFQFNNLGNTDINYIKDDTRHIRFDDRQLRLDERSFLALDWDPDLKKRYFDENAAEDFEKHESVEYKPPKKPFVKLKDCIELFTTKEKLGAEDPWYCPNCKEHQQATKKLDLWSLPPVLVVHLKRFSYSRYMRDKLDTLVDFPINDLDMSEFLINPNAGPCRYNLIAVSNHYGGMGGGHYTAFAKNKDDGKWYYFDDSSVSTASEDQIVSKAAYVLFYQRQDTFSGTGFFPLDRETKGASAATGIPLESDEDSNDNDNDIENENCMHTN", "summary_of_the_method": "as §1"}, "[10]": {"molecular_target": "USP16 (UniProt Q9Y5T5)", "sequence (Q9Y5T5 whole entry, looked up)": "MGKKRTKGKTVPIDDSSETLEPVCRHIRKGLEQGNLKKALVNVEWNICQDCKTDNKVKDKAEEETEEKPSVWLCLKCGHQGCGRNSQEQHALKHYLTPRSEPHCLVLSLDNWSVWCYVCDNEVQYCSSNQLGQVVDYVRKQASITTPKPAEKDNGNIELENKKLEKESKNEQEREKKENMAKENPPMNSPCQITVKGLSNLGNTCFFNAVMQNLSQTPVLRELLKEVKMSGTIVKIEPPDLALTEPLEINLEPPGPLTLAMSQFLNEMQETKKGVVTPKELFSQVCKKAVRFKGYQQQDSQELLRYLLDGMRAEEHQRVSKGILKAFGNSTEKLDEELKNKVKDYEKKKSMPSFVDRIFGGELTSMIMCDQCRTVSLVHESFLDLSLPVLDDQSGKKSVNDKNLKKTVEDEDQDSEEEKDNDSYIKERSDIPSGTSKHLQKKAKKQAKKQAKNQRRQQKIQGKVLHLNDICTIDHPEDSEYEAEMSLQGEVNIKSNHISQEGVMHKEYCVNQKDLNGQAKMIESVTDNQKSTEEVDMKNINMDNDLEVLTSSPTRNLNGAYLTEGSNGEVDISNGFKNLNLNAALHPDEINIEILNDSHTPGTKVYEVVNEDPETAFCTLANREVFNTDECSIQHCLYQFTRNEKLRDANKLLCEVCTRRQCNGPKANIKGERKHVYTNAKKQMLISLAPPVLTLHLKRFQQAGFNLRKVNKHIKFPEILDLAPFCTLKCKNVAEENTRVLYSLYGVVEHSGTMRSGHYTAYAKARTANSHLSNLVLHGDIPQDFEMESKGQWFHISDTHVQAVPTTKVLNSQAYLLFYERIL", "summary_of_the_method": "as §1"}},
  "note": "A number with no mark means an inactive call.",
  "data": [
    {"smiles": "CC(NC(=O)CCl)c1csc(-c2ccccc2)n1.Cl", "note": "(stereo not given)", "values": [
      {"measurement": "log2 ratio of Biotin-Ahx-Ub-VS probe labelling", "setting": "[1]", "value": -0.597},
      {"measurement": "log2 ratio of Biotin-Ahx-Ub-VS probe labelling", "setting": "[2]", "value": "-1.07 (active)"},
      {"measurement": "log2 ratio of Biotin-Ahx-Ub-VS probe labelling", "setting": "[3]", "value": -0.0372},
      {"measurement": "log2 ratio of Biotin-Ahx-Ub-VS probe labelling", "setting": "[4]", "value": -0.175},
      {"measurement": "log2 ratio of Biotin-Ahx-Ub-VS probe labelling", "setting": "[5]", "value": "-1.3 (active)"},
      {"measurement": "log2 ratio of Biotin-Ahx-Ub-VS probe labelling", "setting": "[6]", "value": -0.457},
      {"measurement": "log2 ratio of Biotin-Ahx-Ub-VS probe labelling", "setting": "[7]", "value": -0.71},
      {"measurement": "log2 ratio of Biotin-Ahx-Ub-VS probe labelling", "setting": "[8]", "value": -0.126},
      {"measurement": "log2 ratio of Biotin-Ahx-Ub-VS probe labelling", "setting": "[9]", "value": -0.386},
      {"measurement": "log2 ratio of Biotin-Ahx-Ub-VS probe labelling", "setting": "[10]", "value": "-1.03 (active)"}
    ]}
  ]
}
